# Laboratory results from the supplement of paper PMC8728848.
# The full list was thinned out, with the strongest signals kept by preference.
# B1: Ecp6 (Cladosporium fulvum), B3VBK9 (protein)
# chain: MQSMILFAAALMGAAVNGFVLPRTDDPDCETKATDCGSTSNIKYTVVKGDTLTSIAKKFKSGICNIVSVNKLANPNLIELGATLIIPENCSNPDNKSCVSTPAEPTETCVPGLPGSYTIVSGDTLTNISQDFNITLDSLIAANTQIENPDAIDVGQIITVPVCPSSQCEAVGTYNIVAGDLFVDLAATYHTTIGQIKALNNNVNPSKLKVGQQIILPQDCKNVTTAVA
# B2: StcE (Escherichia coli), O82882.2 (protein)
# chain: ADNNSAIYFNTSQPINDLQGSLAAEVKFAQSQILPAHPKEGDSQPHLTSLRKSLLLVRPVKADDKTPVQVEARDDNNKILGTLTLYPPSSLPDTIYHLDGVPEGGIDFTPHNGTKKIINTVAEVNKLSDASGSSIHSHLTNNALVEIHTANGRWVRDIYLPQGPDLEGKMVRFVSSAGYSSTVFYGDRKVTLSVGNTLLFKYVNGQWFRSGELENNRITYAQHIWSAELPAHWIVPGLNLVIKQGNLSGRLNDIKIGAPGELLLHTIDIGMLTTPRDRFDFAKDKEAHREYFQTIPVSRMIVNNYAPLHLKEVMLPTGELLTDMDPGNGGWHSGTMRQRIGKELVSHGIDNANYGLNSTAGLGENSHPYVVAQLAAHNSRGNYANGIQVHGGSGGGGIVTLDSTLGNEFSHEVGHNYGLGHYVDGFKGSVHRSAENNNSTWGWDGDKKRFIPNFYPSQTNEKSCLNNQCQEPFDGHKFGFDAMAGGSPFSAANRFTMYTPNSSAIIQRFFENKAVFDSRSSTGFSKWNADTQEMEPYEHTIDRAEQITASVNELSESKMAELMAEYAVVKVHMWNGNWTRNIYIPTASADNRGSILTINHEAGYNSYLFINGDEKVVSQGYKKSFVSDGQFWKERDVVDTREARKPEQFGVPVTTLVGYYDPEGTLSSYIYPAMYGAYGFTYSDDSQNLSDNDCQLQVDTKEGQLRFRLANHRANNTVMNKFHINVPTESQPTQATLVCNNKILDTKSLTPAPEGLTYTVNGQALPAKENEGCIVSVNSGKRYCLPVGQRSGYSLPDWIVGQEVYVDSGAKAKVLLSDWDNLSYNRIGEFVGNVNPADMKKVKAWNGQYLDFSKPRSMRVVYK
# What was measured:
# Assay in all cases: glycan array binding signal (z-score within array); higher = stronger binding
# Conditions in all cases: glycan notation: IUPAC condensed, linker removed
# [1] = target: Fuc(a1-2)Gal(b1-3)GalNAc(a1-3)[Fuc(a1-2)]Gal(b1-4)Glc
# Procedure, shortened: (§1)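 Glycan array data were curated from 3228 arrays in the Consortium for Functional Glycomics database and kept only where the protein sequence was available. Glycan names were converted to IUPAC-condensed notation, and columns mapping to the same glycan were averaged. The binding signal is a within-array Z-score, averaged across arrays of the same protein sequence at different concentrations or buffers and across linkers. Negative Z-scores can be read as non-binding.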
# [2] = target: Fuc(a1-2)Gal(b1-3)GalNAc(a1-3)[Fuc(a1-2)]Gal(b1-4)GlcNAc
# Procedure, shortened: as §1
# [3] = target: Fuc(a1-2)Gal(b1-3)GlcNAc(b1-2)Man(a1-3)[Fuc(a1-2)Gal(b1-3)GlcNAc(b1-2)Man(a1-6)]Man(b1-4)GlcNAc(b1-4)GlcNAc
# Procedure, shortened: as §1
# Fuc(a1-2)Gal(b1-4)Glc6S = target: Fuc(a1-2)Gal(b1-4)Glc6S
# Procedure, shortened: as §1
# [4] = target: Fuc(a1-2)Gal(b1-4)GlcNAc(b1-3)Gal(b1-4)GlcNAc(b1-3)Gal(b1-4)GlcNAc
# Procedure, shortened: as §1
# [5] = target: Fuc(a1-2)Gal(b1-4)[Fuc(a1-3)]GlcNAc
# Procedure, shortened: as §1
# [6] = target: Fuc(a1-2)[Gal(a1-3)]Gal(b1-4)GlcNAc
# Procedure, shortened: as §1
# [7] = target: Fuc(a1-2)[Gal(a1-3)]Gal(b1-4)[Fuc(a1-3)]GlcNAc
# Procedure, shortened: as §1
# [8] = target: Fuc(a1-2)[GalNAc(b1-3)]Gal
# Procedure, shortened: as §1
# Fuc(b1-3)GlcNAc = target: Fuc(b1-3)GlcNAc
# Procedure, shortened: as §1
# [9] = target: Gal(a1-3)Gal(b1-4)[Fuc(a1-3)]GlcNAc
# Procedure, shortened: as §1
# [10] = target: Gal(a1-4)Gal(b1-3)GlcNAc(b1-2)Man(a1-3)[Gal(a1-4)Gal(b1-3)GlcNAc(b1-2)Man(a1-6)]Man(b1-4)GlcNAc(b1-4)GlcNAc
# Procedure, shortened: as §1
# Gal(a1-4)GlcNAc = target: Gal(a1-4)GlcNAc
# Procedure, shortened: as §1
# [11] = target: Gal(b1-3)GalNAc(b1-3)Gal(a1-4)Gal(b1-4)Glc
# Procedure, shortened: as §1
# [12] = target: Gal(b1-3)GlcNAc(b1-3)Gal(b1-4)Glc
# Procedure, shortened: as §1
# [13] = target: Gal(b1-3)GlcNAc(b1-3)Gal(b1-4)GlcNAc(b1-6)[Gal(b1-3)GlcNAc(b1-3)]Gal(b1-4)Glc
# Procedure, shortened: as §1
# [14] = target: Gal(b1-3)GlcNAc(b1-3)GalNAc
# Procedure, shortened: as §1
# [15] = target: Gal(b1-3)[Fuc(a1-4)]GlcNAc(b1-2)Man(a1-3)[Gal(b1-3)[Fuc(a1-4)]GlcNAc(b1-2)Man(a1-6)]Man(b1-4)GlcNAc(b1-4)GlcNAc
# Procedure, shortened: as §1
# [16] = target: Gal(b1-4)GlcNAc(b1-3)Gal(b1-4)[Fuc(a1-3)]GlcNAc(b1-3)Gal(b1-4)[Fuc(a1-3)]GlcNAc
# Procedure, shortened: as §1
# [17] = target: Gal(b1-4)GlcNAc(b1-3)[GlcNAc(b1-6)]Gal(b1-4)GlcNAc
# Procedure, shortened: as §1
# [18] = target: Gal3S(b1-3)[Fuc(a1-4)]GlcNAc
# Procedure, shortened: as §1
# Gal3S(b1-4)Glc = target: Gal3S(b1-4)Glc
# Procedure, shortened: as §1
# [19] = target: Gal3S(b1-4)[Fuc(a1-3)]Glc
# Procedure, shortened: as §1
# GlcA(b1-3)Gal = target: GlcA(b1-3)Gal
# Procedure, shortened: as §1
# [20] = target: GlcNAc(a1-4)Gal(b1-4)GlcNAc(b1-3)Gal(b1-4)GlcNAc
# Procedure, shortened: as §1
# [21] = target: GlcNAc(a1-4)Gal(b1-4)GlcNAc(b1-3)Gal(b1-4)[Fuc(a1-3)]GlcNAc(b1-3)Gal(b1-4)[Fuc(a1-3)]GlcNAc
# Procedure, shortened: as §1
# GlcNAc(b1-3)Gal(b1-4)Glc = target: GlcNAc(b1-3)Gal(b1-4)Glc
# Procedure, shortened: as §1
# [22] = target: GlcNAc(b1-3)Gal(b1-4)GlcNAc
# Procedure, shortened: as §1
# [23] = target: GlcNAc(b1-3)Gal(b1-4)GlcNAc(b1-3)Gal(b1-4)GlcNAc
# Procedure, shortened: as §1
# [24] = target: GlcNAc(b1-4)GlcNAc(b1-4)GlcNAc
# Procedure, shortened: as §1
# [25] = target: GlcNAc(b1-4)GlcNAc(b1-4)GlcNAc(b1-4)GlcNAc(b1-4)GlcNAc
# Procedure, shortened: as §1
# [26] = target: GlcNAc(b1-4)GlcNAc(b1-4)GlcNAc(b1-4)GlcNAc(b1-4)GlcNAc(b1-4)GlcNAc
# Procedure, shortened: as §1
# [27] = target: GlcNAc(b1-4)[GlcNAc(b1-6)]GalNAc
# Procedure, shortened: as §1
# [28] = target: Man(a1-3)[Man(a1-6)]Man(b1-4)GlcNAc(b1-4)GlcNAc
# Procedure, shortened: as §1
# [29] = target: Neu5Ac(a2-3)Gal(b1-3)GalNAc
# Procedure, shortened: as §1
# [30] = target: Neu5Ac(a2-3)Gal(b1-4)[Fuc(a1-3)]GlcNAc
# Procedure, shortened: as §1
# [31] = target: Neu5Ac(a2-3)Gal(b1-4)[Fuc(a1-3)]GlcNAc(b1-3)GalNAc
# Procedure, shortened: as §1
# [32] = target: Neu5Ac(a2-3)Gal6S(b1-4)[Fuc(a1-3)]GlcNAc
# Procedure, shortened: as §1
# [33] = target: Neu5Ac(a2-3)GalNAc(b1-4)GlcNAc
# Procedure, shortened: as §1
# Neu5Ac(a2-6)Gal(b1-4)Glc = target: Neu5Ac(a2-6)Gal(b1-4)Glc
# Procedure, shortened: as §1
# [34] = target: Neu5Ac(a2-6)GalNAc(b1-4)GlcNAc
# Procedure, shortened: as §1
# [35] = target: Man(a1-2)Man(a1-6)[Man(a1-3)]Man(a1-6)[Man(a1-2)Man(a1-2)Man(a1-3)]Man
# Procedure, shortened: as §1
# [36] = target: Man(a1-3)[Man(a1-6)]Man(a1-6)[Man(a1-3)]Man(b1-4)GlcNAc(b1-4)GlcNAc
# Procedure, shortened: as §1
# [37] = target: Man(a1-3)[Man(a1-6)]Man(b1-4)GlcNAc(b1-4)[Fuc(a1-6)]GlcNAc
# Procedure, shortened: as §1
# [38] = target: Neu5Ac(a2-3)Gal(b1-3)GlcNAc(b1-2)Man(a1-3)[GlcNAc(b1-4)][Neu5Ac(a2-3)Gal(b1-3)GlcNAc(b1-2)Man(a1-6)]Man(b1-4)GlcNAc(b1-4)GlcNAc
# Procedure, shortened: as §1
# [39] = target: Neu5Ac(a2-3)Gal(b1-3)[Fuc(a1-4)]GlcNAc(b1-3)Gal(b1-3)[Fuc(a1-4)]GlcNAc
# Procedure, shortened: as §1
# [40] = target: Neu5Ac(a2-3)Gal(b1-3)[Neu5Ac(a2-6)]GalNAc
# Procedure, shortened: as §1
# [41] = target: Neu5Ac(a2-3)Gal(b1-4)GlcNAc(b1-3)Gal(b1-4)[Fuc(a1-3)]GlcNAc
# Procedure, shortened: as §1
# [42] = target: Neu5Ac(a2-3)Gal(b1-4)[Fuc(a1-3)]GlcNAc6S
# Procedure, shortened: as §1
# [43] = target: Neu5Ac(a2-6)Gal(b1-4)GlcNAc(b1-3)GalNAc
# Procedure, shortened: as §1
# [44] = target: Neu5Ac(a2-6)GlcNAc(b1-4)GlcNAc
# Procedure, shortened: as §1
# [45] = target: Neu5Gc(a2-3)Gal(b1-4)GlcNAc
# Procedure, shortened: as §1
binder,measurement,setting,value
B1,glycan array binding signal (z-score),[1],-0.099
same,glycan array binding signal (z-score),[2],-0.099
same,glycan array binding signal (z-score),[3],-0.096
same,glycan array binding signal (z-score),Fuc(a1-2)Gal(b1-4)Glc6S,-0.062
same,glycan array binding signal (z-score),[4],-0.082
same,glycan array binding signal (z-score),[5],-0.078
same,glycan array binding signal (z-score),[6],-0.078
same,glycan array binding signal (z-score),[7],-0.021
same,glycan array binding signal (z-score),[8],-0.077
same,glycan array binding signal (z-score),Fuc(b1-3)GlcNAc,-0.083
same,glycan array binding signal (z-score),[9],-0.102
same,glycan array binding signal (z-score),[10],-0.099
same,glycan array binding signal (z-score),Gal(a1-4)GlcNAc,-0.102
same,glycan array binding signal (z-score),[11],-0.064
same,glycan array binding signal (z-score),[12],-0.076
same,glycan array binding signal (z-score),[13],-0.107
same,glycan array binding signal (z-score),[14],-0.089
same,glycan array binding signal (z-score),[15],-0.039
same,glycan array binding signal (z-score),[16],-0.036
same,glycan array binding signal (z-score),[17],-0.096
same,glycan array binding signal (z-score),[18],-0.074
same,glycan array binding signal (z-score),Gal3S(b1-4)Glc,-0.098
same,glycan array binding signal (z-score),[19],-0.084
same,glycan array binding signal (z-score),GlcA(b1-3)Gal,-0.089
same,glycan array binding signal (z-score),[20],-0.091
same,glycan array binding signal (z-score),[21],-0.002
same,glycan array binding signal (z-score),GlcNAc(b1-3)Gal(b1-4)Glc,-0.094
same,glycan array binding signal (z-score),[22],-0.1
same,glycan array binding signal (z-score),[23],-0.075
same,glycan array binding signal (z-score),[24],10.3
same,glycan array binding signal (z-score),[25],13
same,glycan array binding signal (z-score),[26],10.7
same,glycan array binding signal (z-score),[27],-0.103
same,glycan array binding signal (z-score),[28],-0.085
same,glycan array binding signal (z-score),[29],-0.099
same,glycan array binding signal (z-score),[30],-0.099
same,glycan array binding signal (z-score),[31],-0.004
same,glycan array binding signal (z-score),[32],-0.073
same,glycan array binding signal (z-score),[33],-0.052
same,glycan array binding signal (z-score),Neu5Ac(a2-6)Gal(b1-4)Glc,-0.096
same,glycan array binding signal (z-score),[34],-0.063
B2,glycan array binding signal (z-score),[35],-0.148
same,glycan array binding signal (z-score),[36],-0.198
same,glycan array binding signal (z-score),[37],-0.049
same,glycan array binding signal (z-score),[38],-0.142
same,glycan array binding signal (z-score),[39],4.08
same,glycan array binding signal (z-score),[40],8.93
same,glycan array binding signal (z-score),[41],-0.162
same,glycan array binding signal (z-score),[42],2.84
same,glycan array binding signal (z-score),[43],2.78
same,glycan array binding signal (z-score),[44],-0.156
same,glycan array binding signal (z-score),[45],-0.113
